# Bioassay records as filed in PubChem.
# Rows were chosen to be rich in hits. Some 19% of all compounds tested hit in one or more screens of this group.
# DT40 TDP1 CPT = DT40-hTDP1 cell growth loss with CPT; chicken DT40 Tdp1-/-;hTDP1 cells + 20 nM CPT, ATP luminescence, 48 h; Potency, µM (top dose mostly 46.2 µM), for inactives: top-dose activity change, negative = growth inhibition, most hits filed as inhibitors; 420,000 compounds, 12% hits; further: potency means the concentration at half of the fitted maximal effect; nearly all actives have a fitted effect of over 55% in size
#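 Cell growth measured by CellTiter-Glo luminescence after a minimum 48 h, 37 C compound exposure with 20 nM CPT in Tdp1-knockout DT40 cells stably expressing hTDP1, seeded 400/well; qHTS titration format.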
# HT1080NT lethal = kills 2HG-producing HT-1080-NT fibrosarcoma cells. HT-1080-NT fibrosarcoma viability, CellTiter-Glo ATP luminescence, 48 h. Potency, µM (top dose mostly 46.1 µM), for the others: at the top dose activity, negative = less viability, usual class: cytotoxic. 360,000 compounds, 1.6% hits. AID 686970;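 further: NT is the 2HG producing partner of a matched IDH1 knockdown line; potency means the concentration at half of the fitted maximal effect; 0% = DMSO-treated cells and -100% = media-only wells without cells; nearly all actives have a fitted effect of over 55% in size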
#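 A 48-hour cytotoxicity screen used HT-1080-NT cells plated 2 hours before compound delivery. ATP-based CellTiter-Glo luminescence measured viability, normalized to DMSO and no-cell controls.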
# HT1080 IDH1KD tx = kills HT-1080 cells with IDH1 knockdown | Potency, µM (series often up to 46.1 µM), inactives show at the top dose activity, negative = toxicity, most hits filed as cytotoxic | 360,000 compounds, 2% hits | HT-1080 IDH1 knockdown viability, ATP luminescence, 48 h;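 further: potency means the concentration at half of the fitted maximal effect; 0% = DMSO wells and -100% = cell-free medium wells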
#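 In this qHTS, HT-1080 cells depleted of IDH1 are exposed for 48 h at 37 °C to compound titrations. Toxicity is scored from CellTiter-Glo luminescence, with DMSO as full viability and medium alone as none.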
# DT40 TDP1 no CPT = qHTS for Inhibitors of human tyrosyl-DNA phosphodiesterase 1 (TDP1): qHTS in cells in absence of CPT; DT40 Tdp1-/- hTDP1 cells, no CPT, ATP luminescence, 48 h; Potency, µM (doses to about 46.2 µM), inactives show at the highest dose activity change, negative = growth inhibition, usual class: inhibitors; 420,000 compounds, 15% hits; further: potency means the concentration at half of the fitted maximal effect; nearly all actives have a fitted effect of over 55% in size
#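 Growth of hTDP1-complemented DT40 Tdp1-knockout cells is measured by ATP luminescence after at least 48 hr compound exposure at 37 °C, with DMSO substituting for the 20 nM CPT used in the parallel screen.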
# IL1B secr inh = inhibitors of inflammasome signaling (IL-1 beta secretion); THP-1 LPS/ATP IL-1B secretion, AlphaLISA, 16 h; stronger effect = lower value; activity change, % at 57.5 µM; 360,000 compounds, 4.7% hits; AID 743279; in the data active means activity change below about -50%; inconclusive means mostly about -30% to -49%
#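 THP-1 cells pretreated 1 hr with compounds (up to 57.5 uM final), then stimulated with LPS (250 ng/mL final) plus ATP (1.25 mM final); secreted IL-1B measured by AlphaLISA after 16 hr, decreased signal indicating inhibition.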
# Numbers without * were called inactive; ? = inconclusive; / = no result shown; [ ] = remark or other dose. Unless noted, the call rests on the fitted dose curve; in most records, active means well fitted curve in the direction sought with a large enough effect; inconclusive means small, poorly fitted or top-dose-only effect, or another doubt; inactive means no such curve, though single readings can be large; an effect the other way counts as inactive or inconclusive. Unless noted, on the % scale 0 is the no-effect control and ±100 the full control effect.
SMILES,DT40 TDP1 CPT,HT1080NT lethal,HT1080 IDH1KD tx,DT40 TDP1 no CPT,IL1B secr inh
O=c1[nH]c(=O)c2ncn(C3OC(CO)C(O)C3O)c2[nH]1 (stereo unspecified),1.8%,/,/,-5.4%,/
C=C(C)c1cccc(C(C)(C)NC(=O)Nn2cnnc2)c1,-9.1%,2.2%,7.2%[9.24 µM],0.82µM*,13.7
O=C(c1nc2ccccn2c1CNCCOc1cccnc1)N1CCOCC1,-6.7%,5.8%,7.3%,-14.8%,-1.0
O=C(Nc1c2c(nn1-c1ccccc1)CS(=O)(=O)C2)c1ccccc1C(F)(F)F,-2.9%,8.4%,3.6%,1.9%,16.4
Cc1cn([C@H]2C[C@H](O)[C@@H](COS(=O)(=O)O)O2)c(=O)[nH]c1=O,3.66µM*,0.7%,-1.3%,1.64µM*,6.7
Cc1cccc(C(=O)N[C@H](C(=O)Nc2cc(S(=O)(=O)N3CCCCC3)ccc2C)C(C)C)c1,?,0.0%,-3.5%,?,-1.1
Cc1oc2ccc(O)c(CN3CCOCC3)c2c1C(=O)Nc1ccccc1,-14.6%,/,/,-3.8%,/
Cc1cccc(NC(=O)CN2CCN(C(=O)c3cccc(-n4cnnn4)c3)CC2)c1C,?,-4.4%,-9.1%,-19.9%,-11.4
CCCn1c(SCC(=O)c2ccc3c(c2)NC(=O)CO3)nc2ccccc21,10.3µM*,?,-17.7%,9.2µM*,29.8
Cc1ccc(S(=O)(=O)N2CCCCC2)cc1NC(=O)CN1CCCC1c1cccs1 (stereo unspecified),-25.0%,0.2%,-0.7%,-23.7%,24.3
Cc1oc(S(=O)(=O)N(C)C)cc1C(=O)Nc1ccc(F)cc1,-6.1%,8.4%,7.9%,-13.7%,-15.2
O=C(CNC(=O)c1ccccc1)OCc1nc2ccccc2s1,?,-0.6%,2.8%,2.8%,7.7
COc1ccccc1-n1nc(C)c(-c2ccccc2)c1N,?,7.2%,3.2%,?,11.4
Cc1ccc(OCc2cc(C(=O)NC(C)Cc3cccc(C)n3)no2)cn1 (stereo unspecified),13µM*,-2.6%,-0.1%,7.31µM*,45.6
N/C(=N\OC(=O)c1ccc(=O)n(Cc2ccc(Cl)cc2)c1)c1ccccn1,20.6µM*,?,-4.1%,?,-13.5
CCn1c(SC(C)C(=O)Nc2ccc(C)cc2)nnc1-c1ccccc1 (stereo unspecified),-12.0%,/,/,-29.3%,/
COc1ccc(NC(=O)CN2CCC(C)CC2)c([N+](=O)[O-])c1,8.2µM*,13.9%,6.5%,8.2µM*,?
CCc1nnc(NC(=O)C(c2ccccc2)c2ccccc2)s1,?,-11.3%,-7.3%,?,-0.4
CCN(CC)CCOc1c(Br)ccc2c1sc1nc3n(c(=O)c12)CCC3,?,?,?,20.6µM*,-63.8*
O=C(CSc1nnc(CNC(=O)C23CC4CC(CC(C4)C2)C3)n1-c1ccccc1)Nc1ccccc1,?,-3.2%,-2.7%,?,15.4
O=C(O)Cn1ccc2cc(S(=O)(=O)N3CCCCC3)ccc21,0.5%,12.4%,14.0%,-3.4%,2.4
CC(C)N(Cc1nc(-c2ccc(Cl)cc2)no1)C(=O)c1cccs1,-22.3%,-11.2%,?,?,-5.2
Cc1nc(-c2ccc(C)c(N3CCN(C(=O)Nc4ccc(Br)cc4)CC3)c2)no1,?,/,/,20.6µM*,/
Cn1cc(CN2CCCC(C(=O)c3nccn3C)C2)c(-c2cccc(Cl)c2)n1 (stereo unspecified),22.0%,-1.7%,0.5%,?,5.5
COc1cc(-n2c(C)nc3cccnc32)c(Cl)cc1C(=O)O,-10.1%,13.4%,7.8%,15.9%,-4.2
SMILES,DT40 TDP1 CPT,HT1080NT lethal,HT1080 IDH1KD tx,DT40 TDP1 no CPT,IL1B secr inh
CC1=C(C(=O)N2CCCCCC2)CC(CC(=O)NC(c2ccccc2)c2ccccc2)C(=O)N1CCC1=CCCCC1 (stereo unspecified),20.6µM*,?,?,16.4µM*,?
Fc1ccc2c(c1)C1OCCCC1C(c1ccccc1)N2 (stereo unspecified),?,?,?,18.4µM*,5.1
Cc1c(Cl)cccc1NC(=S)NNc1ncc(C(F)(F)F)cc1Cl,?,?,?,?,-69.3*
O=C(Nc1cccc(-c2nc3ncccc3o2)c1)c1sc2ccccc2c1Cl,10µM*,12.8%,9.8%,?,5.5
Cc1ccc(Oc2ccccc2NC(=O)CSCC(=O)Nc2cc(C)on2)cc1,8.2µM*,?,?,10.3µM*,7.0
CCN(c1cccc(C)c1)S(=O)(=O)c1cc2c3c(c1)CCN3C(=O)CC2,29.1µM*,-1.7%,-13.6%,14.6µM*,18.5
COCCN(CC(=O)NCC1CCCO1)C(=O)CCC(=O)Nc1ccccn1 (stereo unspecified),13µM*,19.2%,0.0%,23.1µM*,-8.6
NCC1CCN(c2nc3ccccc3c3c2CCCC3)CC1,20.6µM*,-27.4%,?,11.6µM*,-94.8*
Nc1c(S(=O)(=O)c2cccs2)c2nc3ccccc3nc2n1/N=C/c1cccc(O)c1,13µM*,?,20.6µM*,?,-79.8*
CC1CCC(NC(=O)c2ccc(CS(=O)(=O)c3ccc(Cl)cc3)o2)CC1 (stereo unspecified),18.4µM*,/,/,18.4µM*,/
O=C1c2ccccc2-c2nnc(-c3ccccc3)cc21,3.66µM*,-1.2%,-7.7%,5.17µM*,31.0
CC1=C(C(=O)N2CCN(c3ccccc3)CC2)C2(CCCCC2)OC1=O,-24.5%,/,/,-27.4%,/
COc1ccccc1/C=C/C(=O)OCC(=O)c1c[nH]c2ccccc12,?,-10.5%,1.0%,20.6µM*,29.2
O=C(CNC(=O)N1CC(=O)Nc2ccccc21)NCc1ccc(Cl)cc1,18.1%,7.7%,6.5%,11.2%,0.0
O=C(Nc1ccc(Cl)c(Cl)c1)N1CCC(c2ccccc2)C1 (stereo unspecified),?,/,/,20.6µM*,/
CCOC(=O)c1c(S(=O)(=O)N2CCN(c3cc(Cl)ccc3C)CC2)c(C)n(C)c1C,?,/,/,20.6µM*,/
S=C(NCc1ccccn1)Nc1ccc(Cl)c(Cl)c1,16.4µM*,-4.0%,-12.2%,?,-63.3*
COc1ccc(-c2oc3ncn4nc(-c5ccc(Cl)cc5)nc4c3c2-c2ccc(OC)cc2)cc1,?,/,/,-26.1%,/
O=C(O)c1ccccc1C(=O)OCc1c(-c2ccccc2)ncc2ccccc12,?,0.0%,-0.2%,-12.7%,39.1
